Reference: PubChem BioAssay AID1117319 (Southern Research Institute, 2015)
Several values for one entry are separate records, joined by “and”; a condition that tells them apart may be missing. Equal values may be shown once. Hit rate of the full screen: of about 260,000 compounds, about 1,500 (0.58%) were called active. Inconclusive results (about 5%) are left out.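 How the source made its calls: active means inhibition above a set limit at one or more doses, reproduced on every date tested; inconclusive means results disagree between test dates, or hit never tested in dose response; inactive means the rest.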 A selection follows. Results with a measured potency or affinity are listed apart.

What follows are molecules tested against Virion infectivity factor (Human immunodeficiency virus type 1 group M subtype B (isolate BH10)) + Virion infectivity factor (Human immunodeficiency virus type 1 group M subtype B (isolate BRU/LAI)) + Virion infectivity factor (Human immunodeficiency virus type 1 group M subtype B (isolate PCV12)) + Virion infectivity factor (Human immunodeficiency virus type 1 group M subtype B (isolate HXB2)) + DNA dC->dU-editing enzyme APOBEC-3G (Homo sapiens) (UniProt P69720+P69721+P69722+P69723+Q9HC16) (assay: inhibitors of Vif binding to APOBEC3G peptide, primary screen, biochemical, TR-FRET, GST-Vif 1-94, biotin-A3G peptide, dose response retest (AID 1117319;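 further: Vif residues 1-94 fused to GST binding biotinylated APOBEC3G peptide 110-148; 0% = full assay without inhibitor and 100% = GST in place of GST-Vif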)). Conditions: hits give high values.

inhibition, inactive:
Cc1ccc(OCC(=O)N2CCOCC2)cc1C -10.7%, CCCOc1ccc(N2C(=O)CC(N3CCN(CCN=CC4=C(O)CC(C)(C)CC4=O)CC3)C2=O)cc1 (centres undefined) 8.53%, CCOC(=O)C1CCN(C(=O)C2CCN(S(=O)(=O)c3cccc4nsnc34)CC2)CC1 -1.01%, COc1cc(C(=O)Oc2ccccc2N)cc(OC)c1OC -1.18%, O=Nc1ccc(O)c2ncccc12 25.1%, Oc1ccc(N=Nc2ccccc2C(F)(F)F)c2cccnc12 9.97%, COc1cccc(C2CC(=O)Nc3c2c(=O)n(C)c(=O)n3C)c1OC (centres undefined) 10.5%, CC(C)Oc1ccccc1C1CC(=O)Nc2c1c(=O)n(C)c(=O)n2C (centres undefined) 0.23%, O=C(CCCC(=O)OCC(F)(F)C(F)F)Nc1ccccc1F 0.88%, O=C(O)C1CCCCC1C(=O)Nc1nc(-c2cccs2)cs1 (centres undefined) -11.2%, CC(=O)OC1COC(n2ccc3cc([N+](=O)[O-])ccc32)C(OC(C)=O)C1OC(C)=O (centres undefined) -8.03%, CC(=O)O[C@@H]1[C@@H](OC(C)=O)[C@H](n2ccc3cc([N+](=O)[O-])ccc32)OC[C@@H]1OC(C)=O 11.9%, CCOc1ccc(-c2nc(CSc3nnc(N)s3)cs2)cc1 -2.32%, CC(=O)c1ccc(OC(=O)CCN2c3ccccc3Sc3ccccc32)cc1 3.97%, O=C(c1cc(-c2ccco2)on1)N1CCOCC1 5.5%, CN1CCN(C(=O)c2cc(-c3ccco3)on2)CC1 -6.26%, O=C(c1ccc(NS(=O)(=O)c2ccccc2)cc1)N1CCN(Cc2ccc3c(c2)OCO3)CC1 -2.32% and -6.24%, CCc1ccc(N(CC)C(=O)Cc2c(C(=O)O)n(C)c3ccccc23)cc1 3.87%, C=CCOC(=O)C1=C(C)N=C2SCCC(=O)N2C1c1ccc(OC(=O)c2ccco2)cc1 (centres undefined) -4.13%, Cn1c(-c2cnn(-c3ccccc3)c2-n2cccc2)n[nH]c1=S -6.44%, CCN(CC)Cc1cc(C(C)=O)ccc1O 1.01%, CCc1oc(C(=O)O)cc1CN(CC)CC 19%, O=C(COC(=O)c1cc(=O)[nH]c2ccccc12)Nc1nccs1 0.86%, Cc1ccc(C(=O)C2=C(O)C(=O)N(c3ncccn3)C2c2ccc(Br)cc2)o1 (centres undefined) 10.3%, Cc1ccc(C(=O)C2=C(O)C(=O)N(c3ncccn3)C2c2ccc(Cl)cc2)o1 (centres undefined) -30.5%, Cc1ccc(-n2c(-c3ccccc3)nnc2-c2cccs2)cc1 -9.97%, O=C(CCc1ccc(S(=O)(=O)NCc2ccccc2)cc1)N1CCN(Cc2ccc3c(c2)OCO3)CC1 1.72%, COCCN1C=C2C(=O)C(C)(OC(=O)CCC(=O)OC)C(=O)C=C2C=C1C1CC1 (centres undefined) 10.6%, CN1/C(=C\C(=O)COC(=O)c2ccco2)C(C)(C)c2ccccc21 3.26%, CCCCC1=CC2=CC(=O)C(C)(OC(=O)CC)C(=O)C2=CN1Cc1ccccc1 (centres undefined) 25%, COC(=O)CCC(=O)OC1(C)C(=O)C=C2C=C(C3CC3)N(C3CCCCC3)C=C2C1=O (centres undefined) 17.8%, COC(=O)CCC(=O)OC1(C)C(=O)C=C2C=C(C3CC3)N(CCc3ccccn3)C=C2C1=O (centres undefined) -2.65%, COC(=O)CCC(=O)OC1(C)C(=O)C=C2C=C(C3CC3)N(c3cccc(C#N)c3)C=C2C1=O (centres undefined) 11.9%, CC1(C)CC(=O)CC(C)(C)N1OC(=O)c1ccco1 0.85%, CCCCC1=CC2=CC(=O)C(C)(OC(=O)CC)C(=O)C2=CN1CCc1ccccn1 (centres undefined) 21.2%, CCN(CC(=O)NC)S(=O)(=O)c1ccc(Br)cc1 0.33%, CCc1ccccc1NC1=NCC(=O)N1Cc1ccc(OC)cc1 -4.85%, CCCCCC(O)(c1ccc(OCC)cc1)C(CN1CCOCC1)c1ccccc1 (centres undefined) -5.23%, COc1cccc(NC(=O)CN2C(=O)COc3ccc(S(=O)(=O)N4CCC(C)CC4)cc32)c1 -1.2%, OCCC1CN(Cc2cccc3nonc23)CCN1Cc1ccsc1 (centres undefined) 21.2%, CC(C)CCNC(=O)C(c1ccco1)N(CC1CCCO1)C(=O)Cn1nnc2ccccc21 (centres undefined) 18.9%, COC(=O)CCC(=O)OC1(C)C(=O)C=C2C=C(C3CC3)N(c3ccccc3)C=C2C1=O (centres undefined) 21.6%, C=CCN1C=C2C(=O)C(C)(OC(=O)C3CCCC3)C(=O)C=C2C=C1c1ccsc1 (centres undefined) 22.2%, COc1ccc(CN2C=C3C(=O)C(C)(OC(=O)C4CCCC4)C(=O)C=C3C=C2c2ccsc2)cc1 (centres undefined) 31%, CCCCC1=CC2=CC(=O)C(C)(OC(=O)CC)C(=O)C2=CN1C1CCCCC1 (centres undefined) 18.3%, COC/C=C/C1=CC2=CC(=O)C(C)(OC(=O)c3cnc4ccccc4n3)C(=O)C2=CN1C(CO)CO (centres undefined) 19.5%, CC1(OC(=O)C2CCCC2)C(=O)C=C2C=C(c3ccsc3)N(CCCCO)C=C2C1=O (centres undefined) 21.2%, CCOC(=O)C1=C(COC(=O)Cc2ccccc2)NC(=O)NC1C (centres undefined) 2.89%, CCCS(=O)(=O)c1nc(S(=O)(=O)c2ccc(C)cc2)c(N2CCCC2)s1 -10.9%, O=C1C2CC=CCC2C(=O)N1c1ncn[nH]1 (centres undefined) 0.84%, COc1cccc(OC)c1C(=O)Nc1ccccc1NC(=O)c1c(OC)cccc1OC -6.67%, O=[N+]([O-])c1ccc(/C=N/n2cn[nH]c2=S)cc1 0.85%, O=S(=O)(NC1CC1)c1ccc(S(=O)(=O)N2CCc3ccccc32)cc1 18.3%, COc1cc2c(cc1OC)C1c3ccc(OC)c(OC)c3OCC1(O)C2 (centres undefined) -4.73%, CCN(CC(=O)Nc1ccc(OC)cc1)C(=O)c1ccc2c(=O)n3c(nc2c1)CCC3 -5.14%, O=C1C(Cc2ccccc2)NC(=S)N1c1ccccc1 (centres undefined) -3.85%, O=C1/C(=C\c2cccnc2)SC(=S)N1c1ccc(F)cc1 1.49%, CCOc1cccc(/C=C2\NC(=S)N(c3ccccc3)C2=O)c1O 8.76%, CC1CNC(=S)N(c2ccc(F)cc2)C1=O (centres undefined) -6.26%, CN(C)/C=C1\NC(=S)N(c2ccccc2)C1=O -8.51%, O=C1/C(=C/c2ccco2)N=C(N2CCCCC2)N1c1ccccc1 23.7%, Cc1ccc2c(C)c(C(=O)NCCc3ccco3)oc2c1C -1.77%, CN(CC(=O)Nc1ccc(Cl)c(C(F)(F)F)c1)C(=O)c1cc(=O)[nH]c2ccccc12 1.56%, Cc1ccc(C(=O)CCC(=O)Nc2ccc(C)cn2)cc1 -9.87%, Cc1ccnc(NC(=O)CCC(=O)N(CC(=O)NCc2ccccc2)c2ccc3c(c2)OCO3)c1 12.1%, Cc1cc(C)nc(SCc2cc(=O)c(OC(=O)c3ccc(Cl)c([N+](=O)[O-])c3)co2)n1 31.3%, CN(C1=C(NC(=O)c2ccccc2)C(=O)c2ccccc2C1=O)C1CCS(=O)(=O)C1 (centres undefined) 23.9%, CN(c1ccc(C(=O)Nc2ccc(Cl)cn2)cc1)S(=O)(=O)c1ccccc1 18.3%, Fc1cccc(NC(=S)N2CCCCC2)c1 1.92%, Cc1ccc(CC(NC(=O)c2ccccc2)C(=O)N2CCCC2C(=O)O)cc1 (centres undefined) -0.14%, O=C(O/N=C1\CCS(=O)(=O)c2sccc21)C1CC1 -8.69%, O=C1C(Cl)=C(NCCc2ccccc2)C(=O)c2ccccc21 14.2%, Nc1c(Cl)cc2c(c1Oc1ccccc1)C(=O)c1ccccc1C2=O 7.9%, Cc1ccc(NS(=O)(=O)c2ccc(C(=O)N3CCCC(C(F)(F)F)C3)cc2)cc1 (centres undefined) -6.68%, O=C1/C(=C/c2ccccn2)SC(=S)N1c1cccc(O)c1 1.67%, O=C(COc1ccccc1F)Nc1ccc2[nH]c(=O)[nH]c2c1 -2.63%, COC(=O)c1cc(NC(=O)c2cc(-c3ccc(Cl)cc3)oc2C(F)(F)F)ccc1N1CCOCC1 -11.7%, CSCCC(NC(=O)/C(=C/c1ccco1)NC(=O)c1ccc(Br)o1)C(=O)O (centres undefined) 13.7%, CC(C)C(NC(=O)/C(=C/c1ccco1)NC(=O)c1ccc(Br)o1)C(=O)O (centres undefined) 25.7%, COc1cc(/C(O)=C(\C#N)c2nc3ccccc3[nH]2)cc(OC)c1OC 3.24%, Cc1ccc(Cl)cc1N1CCN(C(=O)COc2ccc(S(=O)(=O)NC(C)C)cc2)CC1 6.57%, O=C(COc1ccc2c(c1)CCC2)N1CCN(c2ccc(F)cc2)CC1 4.96%, Cc1cc(C)n(CC(O)COc2ccccc2[N+](=O)[O-])n1 (centres undefined) 10.6%, N#CC1=C(N)Oc2c(oc(CO)cc2=O)C1c1cccs1 (centres undefined) 26.6%, COc1ccc(C2C(C#N)=C(N)Oc3c2oc(CO)cc3=O)cc1 (centres undefined) -2.28%, O=C(OCC(=O)N1CCc2ccccc21)c1ccccn1 -3.08%, Cc1ccc(S(=O)(=O)N2CCOCC2)cc1C(=O)NC1CCCCC1 1.31%, CCOC(=O)c1sc2nc(CC(=O)OC)nc(NCc3ccc(F)cc3)c2c1C -3.02%, CCOC(=O)c1sc2nc(CC(=O)OC)nc(NCc3ccc(Cl)cc3)c2c1C -0.39% and -4.73%
